# Measurements as given in PubChem BioAssay AID720549 (National Center for Advancing Translational Sciences (NCATS), 2013).
# Inconclusive results are not listed. The source made the active and inactive calls. Calls follow the shape of the dose curve; as a rule, active = well fitted inhibition curve with a large enough effect; inconclusive = small, poorly fitted or top-dose-only effect; inactive = flat fitted curve, though single readings scatter.
# Molecular target: RecQ-like DNA helicase BLM (Homo sapiens) (UniProt P54132)
# Sequence (P54132 whole entry, looked up): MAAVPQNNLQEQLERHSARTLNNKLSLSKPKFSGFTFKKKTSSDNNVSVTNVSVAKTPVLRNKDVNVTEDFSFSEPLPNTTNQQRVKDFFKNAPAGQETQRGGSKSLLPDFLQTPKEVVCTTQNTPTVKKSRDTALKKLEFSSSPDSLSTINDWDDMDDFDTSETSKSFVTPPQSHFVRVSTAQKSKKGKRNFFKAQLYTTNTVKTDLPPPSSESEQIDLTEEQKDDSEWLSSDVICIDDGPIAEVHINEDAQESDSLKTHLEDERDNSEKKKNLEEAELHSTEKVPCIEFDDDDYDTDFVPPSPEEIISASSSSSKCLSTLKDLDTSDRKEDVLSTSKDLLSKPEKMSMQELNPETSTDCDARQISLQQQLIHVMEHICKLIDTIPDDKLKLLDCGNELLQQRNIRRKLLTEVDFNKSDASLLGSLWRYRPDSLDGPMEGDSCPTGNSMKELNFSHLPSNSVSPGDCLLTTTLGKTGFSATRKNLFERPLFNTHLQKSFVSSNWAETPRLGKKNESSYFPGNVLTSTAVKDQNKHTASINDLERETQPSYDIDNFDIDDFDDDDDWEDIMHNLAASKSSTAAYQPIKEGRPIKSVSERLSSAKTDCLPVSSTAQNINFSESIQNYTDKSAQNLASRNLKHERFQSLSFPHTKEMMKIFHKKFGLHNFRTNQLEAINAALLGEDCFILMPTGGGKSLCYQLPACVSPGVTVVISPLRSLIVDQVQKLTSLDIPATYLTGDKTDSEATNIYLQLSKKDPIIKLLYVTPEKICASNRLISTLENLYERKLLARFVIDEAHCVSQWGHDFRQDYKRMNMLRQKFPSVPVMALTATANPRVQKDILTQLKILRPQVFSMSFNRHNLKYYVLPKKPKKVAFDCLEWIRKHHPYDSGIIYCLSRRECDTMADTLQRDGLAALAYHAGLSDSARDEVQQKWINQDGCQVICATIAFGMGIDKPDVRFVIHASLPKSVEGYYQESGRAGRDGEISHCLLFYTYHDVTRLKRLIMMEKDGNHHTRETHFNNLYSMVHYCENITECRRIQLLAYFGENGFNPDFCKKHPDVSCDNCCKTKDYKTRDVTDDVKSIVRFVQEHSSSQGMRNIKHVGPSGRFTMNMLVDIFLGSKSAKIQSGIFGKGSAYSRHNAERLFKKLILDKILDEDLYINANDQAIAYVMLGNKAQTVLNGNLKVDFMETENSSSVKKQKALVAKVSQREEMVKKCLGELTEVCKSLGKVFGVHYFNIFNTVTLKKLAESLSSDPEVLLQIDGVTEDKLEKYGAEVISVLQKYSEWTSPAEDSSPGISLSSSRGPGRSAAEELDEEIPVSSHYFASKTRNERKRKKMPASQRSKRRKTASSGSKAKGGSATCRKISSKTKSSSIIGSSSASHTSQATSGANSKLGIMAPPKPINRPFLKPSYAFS
# Assay: qHTS for Inhibitors of Bloom's syndrome helicase (BLM): Helicase ATPase Orthogonal Confirmatory Assay for SAR
# Settings: purified BLM helicase ATPase activity assay; series mostly up to 57.1 µM
# Source text: Human RecQ DNA helicases participate in maintenance of genome stability and DNA repair. While other types of helicases have been explored as targets for drug development, members of the RecQ family have remained less well characterized. Mutations of the Bloom helicase gene have been associated with the rare human genetic disease called Bloom syndrome. […] Moreover, identified inhibitors can be used in cells and animal models to examine the consequences of inhibition on the survival of cancer cells where it has been shown that BLM plays an important role.
# A fluorescence-based, biochemical assay in 1536 well format was developed to evaluate inhibition of BLM DNA unwinding activity. This assay was used to screen the MLPCN library. […] This luminescence assay employs a purified BLM enzyme and a single stranded BLM oligo substrate ([…]). For this assay increase in luminescence signal is greater than or equal to 700 RLU. […]
# Three microliter of reaction buffer (25mM Tris-HCl pH 8.0, 50mM NaCl, 2mM MgCl2, 1mM DTT, and 0.01% Tween- 20, and 2nM BLM enzyme) was dispensed into a 1536-well assay plates (Greiner, solid white medium-binding) via Aurora Discovery BioRAPTR Flying Reagent Dispenser (FRD). […] After 30 min at room temperature, the luminescence signal was detected using the ViewLux CCD imager. […]
smiles,measurement,value
N#Cc1ccc(NC(=O)Nc2nnc(-c3ccncc3)s2)cc1C(F)(F)F,outcome,inactive
